Test results as given in the supplement of paper PMC3545927.
This is one part of the list. No count for the full screen is at hand.

Target: furin, P09958
Assay: furin cleavage Z-score vs untreated control; higher = more cleavage, active = 3.5 or more, inactive = 1 or less, 8 variable residues between constant flanks
Method in brief: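 Furin-free reactions served as the baseline for the cleavage Z-score, which is the log read count lowess-adjusted and scaled by median absolute deviation. Counts came from released DNA, adapter-tagged by PCR and sequenced. Purified furin had cut 8-mer peptides fused to a cDNA oligonucleotide on magnetic beads during 7.5, 15 or 30 min at 1:10 enzyme:substrate.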
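Also: purified furin at 1:10 enzyme:substrate in 50 mM HEPES pH 7.5.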

Sequence of furin, P09958 (P09958 whole entry): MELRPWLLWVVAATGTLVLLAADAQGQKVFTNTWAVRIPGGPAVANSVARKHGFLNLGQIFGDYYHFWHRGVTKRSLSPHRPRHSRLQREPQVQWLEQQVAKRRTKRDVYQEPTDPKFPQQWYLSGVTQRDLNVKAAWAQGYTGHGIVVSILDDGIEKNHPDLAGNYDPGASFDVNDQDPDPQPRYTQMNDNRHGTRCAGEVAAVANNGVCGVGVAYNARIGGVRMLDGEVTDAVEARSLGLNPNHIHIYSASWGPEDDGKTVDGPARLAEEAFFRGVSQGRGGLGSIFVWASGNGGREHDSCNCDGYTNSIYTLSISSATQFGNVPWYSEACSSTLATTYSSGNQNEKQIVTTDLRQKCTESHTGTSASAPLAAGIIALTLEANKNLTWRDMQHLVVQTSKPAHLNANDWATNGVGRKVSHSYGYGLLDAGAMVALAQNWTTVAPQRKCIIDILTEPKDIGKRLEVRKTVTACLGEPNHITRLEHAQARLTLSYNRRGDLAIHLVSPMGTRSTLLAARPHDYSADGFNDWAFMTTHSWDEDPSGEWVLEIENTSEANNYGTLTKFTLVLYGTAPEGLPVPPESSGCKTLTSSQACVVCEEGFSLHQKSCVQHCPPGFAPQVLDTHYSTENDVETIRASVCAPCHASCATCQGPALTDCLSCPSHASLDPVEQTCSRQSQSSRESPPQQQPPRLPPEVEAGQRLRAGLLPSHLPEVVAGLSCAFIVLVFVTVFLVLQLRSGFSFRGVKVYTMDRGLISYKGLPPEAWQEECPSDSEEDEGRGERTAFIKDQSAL

| Sequence | furin cleavage Z-score (7.5 min) | furin cleavage Z-score (15 min) | furin cleavage Z-score (30 min) |
| --- | --- | --- | --- |
| CADYEPPVVHAGNASASA [HC1313] | -0.331 (inactive) | -1.03 (inactive) | 0.818 (inactive) |
| CAKKSRSGRHAGNASASA [FS-1635] | 1.49 | 3.83 (active) | 4.08 (active) |
| CARKKRVHFHAGNASASA [FS-2271] | -0.215 (inactive) | -0.15 (inactive) | 0.343 (inactive) |
| CARKKRSGRHAGNASASA [FS-2968] | 8.42 (active) | 11.9 (active) | 8.64 (active) |
| CAKKSRKSRPAGNASASA [FS-43] | -1.56 (inactive) | -0.706 (inactive) | -1.33 (inactive) |
| CAKKSRAERKAGNASASA [FS-676] | -0.262 (inactive) | -0.389 (inactive) | 0.536 (inactive) |
| CAYGMWPLLLAGNASASA [HC556] | 1.73 | 0.0218 (inactive) | -0.323 (inactive) |
| CATTPCSGHWAGNASASA [HC1915] | -0.316 (inactive) | 1.87 | 0.16 (inactive) |
| CAAHGIDPNIAGNASASA [HC796] | -0.768 (inactive) | -0.681 (inactive) | 0.0731 (inactive) |
| CATTPCDGSWAGNASASA [HC72] | 0.037 (inactive) | 1.11 | 0.507 (inactive) |
| CAMEECSLHLAGNASASA [HC1725] | -0.0304 (inactive) | 0.668 (inactive) | 0.792 (inactive) |
| CAREGRSKALAGNASASA [FS-2911] | 0.205 (inactive) | 2.53 | 0.493 (inactive) |
| CAREGRLKRDAGNASASA [FS-1256] | 11.7 (active) | 13 (active) | 11 (active) |
| CARYGRFLQPAGNASASA [FS-3134] | 0.584 (inactive) | 1.53 | 0.786 (inactive) |
| CARYGRCKRDAGNASASA [FS-715] | 15.2 (active) | 15.5 (active) | 11.9 (active) |
| CAKQLRLKRDAGNASASA [FS-814] | 15 (active) | 13.5 (active) | 10.4 (active) |
| CAKRSHLKRDAGNASASA [FS-680] | 6.24 (active) | 7.72 (active) | 6.62 (active) |
